Assay outcomes as filed in PubChem BioAssay.
p53null 39C tox – qHTS Screen for Compounds that Selectively Target Cancer Cells with p53 Mutations: Cytotoxicity of p53 Null Cells at the Nonpermissive Temperature; AID 904, 2007; H1299 p53-null (neo) cells, 39C, ATPlite viability, 24 h; actives 0.97% (n = 55,000); Potency, µM (doses to about 46.1 µM), without a hit: at the highest dose activity, negative = cell killing, actives largely listed as cytotoxic;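 also: potency is read from the fitted curve at half-maximal effect; 0% = DMSO only and -100% = full killing by 100 µM tamoxifen; nearly all actives have a fitted effect of over 50% in size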
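H1299 lung cancer cells, p53-null (H1299-neo) or expressing p53 A138V (H1299-p53A138V), were plated overnight at 37C, then exposed to compounds at up to 46 uM for 24 hr at 39C. Viability was read by ATP-based luminescence.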
FH mod – Identification of activators of human fumarate hydratase by quantitative high-throughput screening. Fumarate hydratase, mitochondrial (Homo sapiens), P07954. FH coupled MDH/diaphorase resazurin fluorescence, 15 min. Potency, µM (titrated, usually from 79.9 µM), without a hit: at the top dose activity change, negative = inhibition, hits mostly inhibitors. actives 0.22% (n = 54,000). AID 1347055, 2019; also: potency is read from the fitted curve at half-maximal effect; % is scaled to controls: 0 for no effect and ±100 for the full control effect; the screen sought activators but most active calls are inhibition curves; nearly all actives have a fitted effect of over 45% in size
DRV1 agonist – qHTS for Agonists of Human Resolvin D1 Receptor DRV1 | Probable G-protein coupled receptor 32 (Homo sapiens), O75388 | CHO-K1 GPR32 beta-arrestin PathHunter luminescence, 90 min; zero percent set by DMSO-only wells | activation, % at 76.9 µM | actives 2.5% (n = 48,000) | AID 1346428, 2018;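 active = activation of at least 60% and not above a set upper limit, about 1 call in 100 departs from these limits; inconclusive = activation of 40% to 60%, or above that upper limit; inactive = activation under 40%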; also: 0% is about no effect
Target sequence (O75388 whole entry, looked up): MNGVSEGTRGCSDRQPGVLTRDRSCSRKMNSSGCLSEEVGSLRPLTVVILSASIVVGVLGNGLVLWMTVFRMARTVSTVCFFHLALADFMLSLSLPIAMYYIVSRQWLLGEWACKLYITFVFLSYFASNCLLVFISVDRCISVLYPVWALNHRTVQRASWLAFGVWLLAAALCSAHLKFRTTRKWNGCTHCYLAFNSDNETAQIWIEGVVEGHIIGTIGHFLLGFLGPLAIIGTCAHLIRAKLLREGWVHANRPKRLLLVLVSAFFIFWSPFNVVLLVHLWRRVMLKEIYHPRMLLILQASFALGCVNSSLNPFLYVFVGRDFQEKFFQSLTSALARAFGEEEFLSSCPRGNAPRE
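Luminescent readout of beta-Gal complementation quantifies ligand-induced beta-arrestin association with GPR32 in CHO-K1 cells; 90 min compound incubation at 37 °C, detection 1 h at room temperature.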
p53null 32C tox – qHTS Screen for Compounds that Selectively Target Cancer Cells with p53 Mutations: Cytotoxicity of p53 Null Cells at the Permissive Temperature; H1299-neo p53 null cells, ATP luminescence, 24 h, 32C; Potency, µM (top dose mostly 46.1 µM), inactives show at the highest dose activity change, negative = cytotoxicity, actives largely listed as cytotoxic; actives 0.62% (n = 55,000); AID 903, 2007;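 also: potency is read from the fitted curve at half-maximal effect; 0% = DMSO only and -100% = full killing by 100 µM tamoxifen; nearly all actives have a fitted effect of over 55% in size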
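Cells lacking p53 (H1299-neo) are plated at 600 per well and allowed to settle overnight at 37C. Test compounds (up to 46 uM) are added and held 24 hours at 32C, then ATP is quantified by luminescence.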
Numbers without * were called inactive; ? = inconclusive; . = no result shown; [ ] = another dose, or the depositor's remark. Only some compounds are listed: those with a hit (about 2.9% of all), similar ones and a draw of the others. Unless noted, calls follow the shape of the dose curve; as a rule, active = well fitted curve in the direction sought with a large enough effect; inconclusive = small, poorly fitted or top-dose-only effect, or another doubt; inactive = no such curve, though single readings can be large; an effect the other way counts as inactive or inconclusive.

SMILES	p53null 39C tox	FH mod	DRV1 agonist	p53null 32C tox
O=C1C(Cc2ccc(O)cc2)N2C(=O)CCN(C(=O)NCc3ccccc3)C2CN1Cc1cccc2ccccc12 (stereo unspecified)	.	-14%	.	.
Cc1ccccc1NCc1cccn1-c1nnc(N2CCOCC2)s1	-9%	-33%	16	-6%
Cc1cccc(NS(=O)(=O)c2ccc3[nH]c(=O)[nH]c3c2)c1C	-13%	-22%	13	2%
COc1ccc(OC)c(CCNC(=O)c2ccc3[nH]c(C)c(C)c3c2)c1	-13%	-20%	-7	-12%
Cc1ccc(C(=O)NCC(c2cccs2)S(=O)(=O)c2cccs2)cc1 (stereo unspecified)	-24%	?	74*	4%
CC(=O)OC1C[C@@]2(C)[C@@H](CC[C@@H](C)[C@]23Cc2c(O)cc4c(c2O3)CNC4=O)C(C)(C)[C@@H]1O (stereo partly specified)	.	0%[53.3 µM]	.	.
COc1ccc(C2c3c(-c4ccc(F)cc4)n[nH]c3C(=O)N2c2ccccc2)cc1OC (stereo unspecified)	?	?	1	28%
Oc1cccc(C2NC(=S)Nc3cccc(F)c32)c1 (stereo unspecified)	.	1%	.	.
O=C(Nc1ccc(NC(=O)c2cc3ccccc3o2)cc1)c1ccccc1	10%	-3%	2	10%
Cc1ccc2nc(-c3sc4nc(C)ccc4c3N)[nH]c2c1	10µM*	.	.	11µM*
CCN(C(=O)C1CCN(S(=O)(=O)c2ccc3c(c2)CCCN3C(C)=O)CC1)c1cccc(C)c1	22%	1%	-7	0%
Fc1ccc(NCc2cccn2-c2nnc(N3CCOCC3)s2)cc1	-18%	-11%	67*	-14%
CCSc1nc2c([nH]c3ccccc32)c(=O)n1-c1ccc(F)cc1	16%	7%	79*	-3%
CCCNc1ccc2ncc(-c3ccc4[nH]ncc4c3)n2n1	.	-9%	.	.
CCN(CC)S(=O)(=O)c1nnc(NC(=O)c2ccc(C(C)C)cc2)s1	-15%	14%	75*	-6%
Cc1cc(C)cc(NS(=O)(=O)c2ccc3[nH]cc(C(=O)NC4CCCCC4)c(=O)c3c2)c1	?	?	110*	3%
O=C(NCCCN1CCN(c2ccc(F)cc2)CC1)Nc1ccc(Cl)cc1	?	-7%	83*	-2%
CC(=O)c1cccc(NC(=O)c2cc(-c3ccc4c(c3)OCCO4)on2)c1	3.2µM*	3%	-28	2µM*
C/C=C/C1OC2=C(C(=O)OC2(C)O)C(O)C1O (stereo unspecified)	.	3%	.	.
COc1ccc(C2=CC(c3cc(Br)ccc3F)n3c(nc4ccccc43)N2)cc1 (stereo unspecified)	11µM*	-5%	-41	13µM*
C#CCn1c(/C=C/c2ccc(Cl)cc2)nc2ccccc21	4µM*	-19%	-18	3.2µM*
CN(Cc1cc(Br)cc(Br)c1N)C1CCCCC1	.	2%[53.3 µM]	95*	.
CN1CCN(Cc2ccc(Nc3ncc(Cl)c(Nc4ccccc4S(=O)(=O)N(C)C)n3)cc2)CC1	.	0%[13.5 µM]	.	.
O=C(CCCCN1CCOCC1)Nc1ccc(-c2cccnc2)cc1	.	-7%	.	.
CCOc1ccc(CCNC(=O)Cn2c(-c3cccs3)cc3cc(F)ccc32)cc1OCC	-18%	-10%	112*	0%
Cc1cccc(NC(=O)Cn2c(/C=C/c3ccccc3)nc3ccccc32)c1	0%[1.84 µM]	.	.	.
Cc1ccc(-n2ncc3c(N(C)Cc4ccccc4)ncnc32)cc1	20%	-22%	5	13µM*
O=C(Cn1c(=O)oc2cc(S(=O)(=O)NC3CCCC3)ccc21)Nc1ccc(F)c(F)c1	4%	-19%	91*	-1%
Cc1cc(C)c(S(=O)(=O)Nc2ccc3oc(C)c(C(=O)OC(C)C)c3c2)cc1C	?	?	27	68%
